Laboratory results taken from PubChem BioAssay (NCI).
Where “and” joins values, the source holds several entries; their conditions need not be identical. Identical values can stand only once. The panel holds about 79,000 compounds, 15% with a hit somewhere; the sample as a whole holds those more often. Calls of active or inactive are those of the source. No stated cut-off is given here; in the data, active means growth inhibition above about 70%; inactive means the rest. Where a SMILES comes first, the peptide text is derived from it.

Assays:
[1] = NCI Yeast Anticancer Drug Screen. Data for the rad50 strain (AID 155);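 further: 0% = growth of vehicle-only cultures of the same strain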; conditions: S. cerevisiae rad50 strain growth inhibition, hits give high values; at 50.0 µM unless noted
Outline: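 Genetically altered yeast (DNA repair pathway); compound treatment; growth inhibition vs vehicle ctrl.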

[2] = NCI Yeast Anticancer Drug Screen. Data for the mec2-1 strain (AID 157); conditions: S. cerevisiae mec2-1 strain, hits give high values; at 50.0 µM unless noted
Outline: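 Test agents were screened against the mec2-1 yeast strain, with defined DNA repair or cell cycle alteration. Growth was scored as inhibition against vehicle-only controls.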

[3] = NCI Yeast Anticancer Drug Screen. Data for the sgs1 mgt1 strain (AID 161);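 further: 0% = growth of cultures given vehicle only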; conditions: S. cerevisiae sgs1 mgt1 strain, hits give high values; at 50.0 µM unless noted
Outline: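 Inhibition of yeast growth, normalised to vehicle-treated controls, is reported for a strain bearing genetic alterations in DNA damage repair.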

[4] = NCI Yeast Anticancer Drug Screen. Data for the cln2 rad14 strain (AID 165);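 further: 0% = growth equal to vehicle treated cultures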; conditions: S. cerevisiae cln2 rad14 strain, hits give high values; at 50.0 µM unless noted
Outline: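 Growth of compound-exposed yeast (cln2 rad14 genotype) measured and expressed as inhibition relative to vehicle.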

[5] = NCI Yeast Anticancer Drug Screen. Data for the bub3 strain (AID 167); conditions: S. cerevisiae bub3 mutant strain, hits give high values; at 50.0 µM unless noted
Outline: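 Yeast carrying a defined mutation is treated with each compound, and growth is compared with that of vehicle-exposed cells to give inhibition.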

[6] = NCI Yeast Anticancer Drug Screen. Data for the mlh1 rad18 strain (AID 175); conditions: S. cerevisiae mlh1 rad18 strain growth inhibition, hits give high values; at 50.0 µM unless noted
Outline: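 In this whole-cell yeast screen, a strain with altered DNA damage repair is challenged with compound, and its growth is measured against matched vehicle-treated controls.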

Measured: growth inhibition

C(CCCC1CO1)CCC1CO1 (stereo unspecified)
inactive: [1] 24.5% | [2] 18.3% | [3] 17.7% | [4] -36.5% | [5] 11.1% | [6] 7.65%

C/C(=C\CNc1nc(Cl)nc2nc[nH]c12)CO
inactive: [1] -12.3% | [2] -5.6% | [3] -32.6% | [4] 3.6% | [5] -0.4% | [6] -8.4%

CN(C)P1(=O)N(c2ccccc2)P(=O)(N(C)C)N1c1ccccc1 (stereo unspecified)
inactive: [1] -11.5% | [2] -32.1% | [3] -17.1% | [4] -1.55% | [5] -19.4% | [6] -34.7%

O=c1[nH]nc(-c2ccccc2)nc1/C(=N\Nc1ccccc1)c1ccccc1
inactive: [1] 15.5% | [2] -12.3% | [3] 1.05% | [4] 0.85% | [5] 12.5% | [6] 14.7%

CC(=O)N(c1nc2ccccc2s1)N1C(=O)c2ccccc2C1=O
inactive: [1] -18.8% | [2] -33.3% | [3] -17.9% | [4] -2.15% | [5] -40.2% | [6] -20.2%

O=c1[nH]cnc2c1ncn2C1CCCO1 (stereo unspecified)
inactive: [1] -14.2% | [2] -3.3% | [3] -2.9% | [4] -24.1% | [5] 17.4% | [6] 0.9%

O=C1NC(=O)[C@@]2(CC[C@@H](O)C2)c2ccncc21
inactive: [1] 3.55% | [2] -42.6% | [3] -10.2% | [4] 16.4% | [5] -33.2% | [6] -86.5%

CCC(C)(CC=C(C)C)c1ccncc1 (stereo unspecified)
inactive: [1] -6.7% | [2] 1.95% | [3] 3.1% | [4] -16.8% | [5] 9.6% | [6] -9.6%

COc1ccc2[nH]c3ccccc3c(=O)c2c1
inactive: [1] 12.6% | [2] -3.2% | [3] 8.8% | [4] -66.4% | [5] 3% | [6] -6.65%

COc1ccc(COC(=O)Nc2ccccc2F)c(OC)c1OC
inactive: [1] 3.15% | [2] -9.55% | [3] 30.7% | [4] -3.55% | [5] 26.6% | [6] 16.7%

C=CCC1(CN(C)C)CC/C(=C\c2ccc(Cl)cc2)C1=O (stereo unspecified)
inactive: [1] 55.2% | [2] 23.6% | [3] 59.8% | [4] 42.2% | [5] 16.3% | [6] 52.5%

C=C(CC(O)(C(F)(F)F)C(F)(F)F)CC(O)(C(F)(F)F)C(F)(F)F
active: [2] 94.5% | [5] 95% | [6] 95%
inactive: [1] 64.8% | [3] 63.9% | [4] 65.6%

CC(N)(CC(O)(C(F)(F)Cl)C(F)(F)Cl)C(=O)O (stereo unspecified)
inactive: [1] -48.1% | [2] -37.7% | [3] -33.4% | [4] -9.25% | [5] -13.7% | [6] -28.8%

CC1=C(c2ccccc2)OC(c2ccccc2)=C[P+]1(c1ccccc1)c1ccccc1
active: [1] 97.8% | [2] 99.5% | [3] 99.4% | [4] 99.3% | [5] 99.3% | [6] 99.2%

N=C(N)C1CN(CC=O)C(=O)NC1=O (stereo unspecified)
inactive: [1] -11.7% | [2] 11.1% | [3] -2.65% | [4] 24.9% | [5] -4.15% | [6] 11.8%

CCCCC(CCCC)C(=O)O
inactive: [1] -22.3% | [2] -9.65% | [3] -9.85% | [4] 50% | [5] 10.9% | [6] -9.3%

O=S(=O)(/C(=C\c1ccccc1)c1ccccc1)c1ccccc1
inactive: [1] -4.8% | [2] -12.4% | [3] -12.8% | [4] -17.7% | [5] -4.5% | [6] -6.65%

Cc1ccc(S(=O)(=O)OC2CCN(C)CC2)cc1
inactive: [1] 36.5% | [2] 6.75% | [3] 15.8% | [4] 9.6% | [5] 43.2% | [6] 30.1%

ClN(Cl)c1nc(-c2ccccc2)nc(N(Cl)Cl)n1
inactive: [1] 18.1% | [2] 29.6% | [3] 34.9% | [4] -38.1% | [5] 32.5% | [6] 31.5%

COc1cc(C(O)C2C(=O)OCC2C2(c3ccc4c(c3)OCO4)SCCCS2)cc(OC)c1OC (stereo unspecified)
inactive: [1] 36.1% and -8.8% | [2] -2.8% and -8.95% | [3] 35.4% and -21.5% | [4] 7.2% and 1.7% | [5] 10.1% and -2.95% | [6] 1.45% and 17.2%

CC(C)=CCCC(C)CCO (stereo unspecified)
inactive: [1] -5.1% | [2] -4.75% | [3] -15.4% | [4] 16.4% | [5] -16.6% | [6] 3.25%

CCCCCCC(O)C[N+](=O)[O-] (stereo unspecified)
inactive: [1] 0.3% | [2] -28.9% | [3] -11.8% | [4] -5% | [5] -2.75% | [6] -3.9%

NC(=O)C1CCCN1C(=O)C(N)Cc1ccccc1 (stereo not drawn) (H-Phe-Pro-NH2; configuration not given here)
inactive: [1] -26.9% | [2] -44.1% | [3] -21.1% | [4] 5.7% | [5] 4.7% | [6] -9.05%

O=[N+]([O-])c1ccc(N(CCO)CCO)cc1
inactive: [1] 1.05% | [2] -12.8% | [3] -1.75% | [4] 9.25% | [5] -6.4% | [6] -17.1%

CC(=O)OC1CCC2(C)C(C1)C(=O)OC1C2CCC2(C)C(C(C)CCCC(C)C)CCC12 (stereo unspecified)
inactive: [1] 27.4% | [2] 3.55% | [3] 2.75% | [4] -12.7% | [5] -3.85% | [6] 23.4%

Cc1ccc(/C=C2\NC(=S)NC2=O)cc1
inactive: [1] -0.15% | [2] -18.9% | [3] -1.9% | [4] -21.4% | [5] -23.4% | [6] -41.4%

Cc1cc(C2=NCC(C)(C)S2)ccc1O
inactive: [1] 15.2% | [2] 7.8% | [3] 8.9% | [4] 10.2% | [5] 25% | [6] 29.5%

C=CCCCC1CCCNC1=S (stereo unspecified)
inactive: [1] 8.3% | [2] 6.1% | [3] 20.4% | [4] 12.6% | [5] 28.9% | [6] 20.9%

CC1(C)Oc2ccccc2OC1O (stereo unspecified)
inactive: [1] 1.5% | [2] 0.85% | [3] -1.75% | [4] -14.7% | [5] -10.2% | [6] 3%

CCOP(=O)(OCC)/C(=C/n1c(=S)[nH]c2ccccc21)C(=O)OC
inactive: [1] -29.8% | [2] -55.1% | [3] -10% | [4] 0.9% | [5] -0.8% | [6] -22.2%

O=C(O)c1cc(C(=O)C(=O)c2cc(C(=O)O)c(O)c3ccccc23)c2ccccc2c1O
inactive: [1] -31.7% | [2] -25.4% | [3] -7.15% | [4] -0.4% | [5] -17.9% | [6] -19.4%

CCCCCCCCCCCCOC(=O)NC1c2ccccc2Oc2ccccc21
inactive: [1] 30.4% | [2] 17.6% | [3] 26.6% | [4] 32.5% | [5] 19.6% | [6] 43.4%

Cc1ccc(O)cc1N(C)C
inactive: [1] -18.4% | [2] -3.95% | [3] -12.7% | [4] -35% | [5] -6.25% | [6] -3.65%

ClB1NB(Cl)NB(Cl)N1
inactive: [1] -9.45% | [2] -33.8% | [3] -9.95% | [4] -7% | [5] -11.9% | [6] 3.55%

O=C(C[n+]1csc2ccccc21)c1ccccc1
inactive: [1] 9% | [2] 15.3% | [3] 17.1% | [4] 20.4% | [5] 30.4% | [6] 3.8%

CC(=O)Nc1cc(Cl)ccc1F
inactive: [1] 14.1% | [2] -6.15% | [3] 12.4% | [4] -7.1% | [5] -0.7% | [6] 17.9%

COc1ccc(C(=O)CCC2(C)OCCO2)cc1OC
inactive: [1] 27.3% | [2] 5.8% | [3] 18.9% | [4] 8.4% | [5] 21.9% | [6] 17.5%

O=C(NC(=O)c1ccccc1)Oc1cccc2ccccc12
inactive: [1] 18.3% | [2] -0.1% | [3] 20.1% | [4] 7.85% | [5] 10.7% | [6] 22.8%

CCCCCCCC/C=C\CCCCCCCC(=O)NN
inactive: [1] -7.85% | [2] 0.15% | [3] -4.25% | [4] -76% | [5] -2.7% | [6] -12.8%

O=C(O)c1ccccc1Br
inactive: [1] 1.1% | [2] 5.4% | [3] -13.6% | [4] -6.95% | [5] -17.4% | [6] -3.35%

Cc1nc2c(N)n[nH]c(=O)n2n1
inactive: [1] -20.9% | [2] -14.4% | [3] -19.2% | [4] -54% | [5] 7.15% | [6] -4.7%
